Only some compounds are listed: those with a hit (about 12% of all), similar ones and a draw of the others.
G9a block: qHTS Assay for Inhibitors of Histone Lysine Methyltransferase G9a; G9a H3K9 monomethylation, AlphaScreen, 2 h; Potency, µM (top dose mostly 102 µM), most hits filed as inhibitors; 8.8% of 350,000 active; AID 504332, 2011; further: nearly all actives have a fitted effect of over 75% in size
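Compounds were preincubated with 20 nM G9a for 15 min, after which biotinylated H3K9 peptide (500 nM) and SAM (20 uM) started a 2 h room-temperature reaction. Monomethylated product was quantified by antibody-based AlphaScreen chemiluminescence.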
L3MBTL1 inh: qHTS Assay for the Inhibitors of L3MBTL1. Lethal(3)malignant brain tumor-like protein 1 (Homo sapiens), Q9Y468. AlphaScreen L3MBTL1–H3K9me1 peptide binding. Potency, µM (titrated, usually from 57.1 µM), most hits filed as inhibitors. 0.66% of 230,000 active. AID 485360, 2010; further: nearly all actives have a fitted effect of over 60% in size
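Displacement of a biotinylated histone H3(1-15) peptide monomethylated at Lys9 (75 nM) from L3MBTL1 (50 nM) was measured by AlphaScreen after a 30 min room-temperature compound incubation; cefsulodin titration served as intraplate control.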
HP1b binding inh: HTS for Inhibitors of HP1-beta Chromodomain Interactions with Methylated Histone Tails. AlphaScreen HP1-beta / biotin-H3K9me3 peptide binding. Potency, µM (titrated, usually from 114 µM), usual class: inhibitors. 0.56% of 390,000 active. AID 540317, 2011; further: nearly all actives have a fitted effect of over 70% in size
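Compound inhibition of the preformed complex between 50 nM HP1-beta and 50 nM biotinylated H3K9me3 peptide was read by AlphaScreen. Buffer was PBS pH 7.4 with 0.01% Tween-20. Incubations ran 30 min at room temperature, with 10 ug/mL donor/acceptor beads.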
BAZ2B inh: qHTS Assay for Inhibitors of BAZ2B; 4.4% of 360,000 active; AID 504333, 2011; Bromodomain adjacent to zinc finger domain protein 2B (Homo sapiens), Q9UIF8; Potency, µM (series often up to 114 µM), most hits filed as inhibitors; AlphaScreen BAZ2B-H3K14Ac peptide displacement; further: nearly all actives have a fitted effect of over 60% in size
Target sequence (Q9UIF8 whole entry, looked up, the tested form may be a part): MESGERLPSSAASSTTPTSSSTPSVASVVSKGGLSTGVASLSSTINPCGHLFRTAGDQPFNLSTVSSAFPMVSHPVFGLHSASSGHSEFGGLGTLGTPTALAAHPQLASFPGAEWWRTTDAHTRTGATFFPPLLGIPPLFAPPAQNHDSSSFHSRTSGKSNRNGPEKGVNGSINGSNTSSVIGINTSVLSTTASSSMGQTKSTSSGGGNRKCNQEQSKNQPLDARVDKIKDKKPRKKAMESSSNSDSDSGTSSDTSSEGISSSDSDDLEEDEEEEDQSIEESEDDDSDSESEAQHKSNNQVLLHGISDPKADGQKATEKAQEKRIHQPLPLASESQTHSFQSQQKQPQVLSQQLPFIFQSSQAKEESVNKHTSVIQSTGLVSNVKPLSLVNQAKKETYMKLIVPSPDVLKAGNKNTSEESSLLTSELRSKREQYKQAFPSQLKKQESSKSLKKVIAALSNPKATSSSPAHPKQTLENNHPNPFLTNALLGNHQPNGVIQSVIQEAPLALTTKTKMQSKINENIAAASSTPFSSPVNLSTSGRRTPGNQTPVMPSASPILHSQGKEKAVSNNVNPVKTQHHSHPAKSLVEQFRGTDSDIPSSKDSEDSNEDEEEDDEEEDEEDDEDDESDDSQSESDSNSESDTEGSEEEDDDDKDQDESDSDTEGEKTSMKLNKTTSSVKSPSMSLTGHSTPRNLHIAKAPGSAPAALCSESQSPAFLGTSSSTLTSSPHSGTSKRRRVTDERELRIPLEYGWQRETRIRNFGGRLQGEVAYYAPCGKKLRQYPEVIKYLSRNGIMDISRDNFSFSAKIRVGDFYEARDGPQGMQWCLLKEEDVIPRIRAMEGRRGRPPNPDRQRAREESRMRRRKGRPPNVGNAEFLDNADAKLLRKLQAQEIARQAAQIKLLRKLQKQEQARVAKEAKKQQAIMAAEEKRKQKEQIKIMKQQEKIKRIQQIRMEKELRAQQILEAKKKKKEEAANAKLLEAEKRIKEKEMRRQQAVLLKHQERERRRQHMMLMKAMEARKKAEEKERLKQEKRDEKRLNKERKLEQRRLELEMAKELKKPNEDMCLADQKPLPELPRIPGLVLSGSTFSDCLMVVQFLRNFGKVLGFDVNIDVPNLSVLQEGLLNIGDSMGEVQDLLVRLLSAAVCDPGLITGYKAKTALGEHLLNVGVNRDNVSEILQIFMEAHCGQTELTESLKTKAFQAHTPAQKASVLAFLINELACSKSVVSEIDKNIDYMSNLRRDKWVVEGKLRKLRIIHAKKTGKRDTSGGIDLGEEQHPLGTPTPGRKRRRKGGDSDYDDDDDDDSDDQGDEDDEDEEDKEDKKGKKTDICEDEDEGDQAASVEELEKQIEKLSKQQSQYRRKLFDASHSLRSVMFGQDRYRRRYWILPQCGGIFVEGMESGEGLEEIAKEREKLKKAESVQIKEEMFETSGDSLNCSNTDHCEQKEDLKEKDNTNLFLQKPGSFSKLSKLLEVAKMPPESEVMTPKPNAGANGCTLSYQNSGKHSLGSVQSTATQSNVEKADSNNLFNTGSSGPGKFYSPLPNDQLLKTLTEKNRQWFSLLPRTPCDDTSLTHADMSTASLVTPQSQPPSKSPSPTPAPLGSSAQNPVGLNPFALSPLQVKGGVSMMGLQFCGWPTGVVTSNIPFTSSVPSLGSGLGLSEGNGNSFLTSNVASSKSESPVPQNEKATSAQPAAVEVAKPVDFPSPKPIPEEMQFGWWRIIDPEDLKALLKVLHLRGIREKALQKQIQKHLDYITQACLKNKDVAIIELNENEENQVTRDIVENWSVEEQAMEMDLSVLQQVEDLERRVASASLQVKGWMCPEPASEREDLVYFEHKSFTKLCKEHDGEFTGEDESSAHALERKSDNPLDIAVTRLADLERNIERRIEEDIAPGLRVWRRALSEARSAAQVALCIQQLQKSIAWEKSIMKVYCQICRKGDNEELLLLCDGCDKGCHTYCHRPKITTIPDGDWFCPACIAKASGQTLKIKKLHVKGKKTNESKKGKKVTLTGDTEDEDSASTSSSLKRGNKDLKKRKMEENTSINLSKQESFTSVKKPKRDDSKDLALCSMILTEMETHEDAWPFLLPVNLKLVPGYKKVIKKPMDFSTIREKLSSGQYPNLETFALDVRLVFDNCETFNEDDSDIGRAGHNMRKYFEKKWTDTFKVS
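BAZ2B (50 nM) with biotin-H3(5-23)K14Ac peptide (50 nM) in PBS pH 7.4, 0.01% Tween-20, preformed 30 min, then compound 30 min at room temperature; top concentration 110uM. AlphaScreen streptavidin donor/nickel chelate acceptor beads (10 ug/mL final), 20 min dark, signal read.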
JMJD2A Tudor: qHTS Assay for Inhibitors of JMJD2A-Tudor Domain; Lysine-specific demethylase 4A (Homo sapiens), O75164; AlphaScreen JMJD2A-Tudor / H3K4me3 peptide binding; Potency, µM (highest dose often 114 µM), hits mostly inhibitors; 4.4% of 390,000 active; further: nearly all actives have a fitted effect of over 50% in size
Sfp PPTase inh: qHTS Assay for Inhibitors of Bacillus subtilis Sfp phosphopantetheinyl transferase (PPTase). 4'-phosphopantetheinyl transferase ffp (Bacillus subtilis), Q9F4F7. Biochemical Sfp PPTase activity, qHTS. Potency, µM, hits mostly inhibitors. 3.5% of 310,000 active. AID 1490, 2009;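 further: the enzyme is Sfp with the accession as filed and its product quenches rhodamine fluorescence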
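Sfp 15 nM + cpd, 15 min RT; start w/ rhodamine-CoA 5 uM, BHQ-2-YbbR 12.5 uM (final); 50 mM Hepes pH 7.6, 10 mM MgCl2, 0.01% NP-40, 0.01% BSA; read 525/598 nm at 0 and 30 min.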
Hits are given with their value; n = inactive; u = inconclusive; x = no result shown; [ ] = remark or other dose. The call rests on the fitted dose curve; in most records, active means well fitted curve in the direction sought with a large enough effect; inconclusive means small, poorly fitted or top-dose-only effect, or another doubt; inactive means no such curve, though single readings can be large; an effect the other way counts as inactive or inconclusive.

SMILES	G9a block	L3MBTL1 inh	HP1b binding inh	BAZ2B inh	JMJD2A Tudor	Sfp PPTase inh
COC(=O)C1=C(C)N(C)C(C)=C(C(=O)OC)C1c1ccccc1C	n	n	n	n	n	n
CCOC(=O)c1sc(NC(=O)c2cccnc2)c(C#N)c1C	11µM	n	n	n	n	n
O=C(CNCCc1ccc(Cl)cc1Cl)NCc1ccco1	u	n	n	n	n	n
C=CCc1cc(OC)ccc1OCCN(C)Cc1ccccc1	13µM	n	u	50µM	25µM	50µM
COC(=O)[C@@]12CCCN1[C@H](c1ccc(-c3ccccc3)cc1)[C@H]1C(=O)N(C)C(=O)[C@H]12	n[2.33 µM]	n	n	n	79µM	x
CC(=O)c1ccc(OC(=O)c2cc3ccccc3oc2=O)cc1	n	n	x	n	x	n
CC(COc1cccc2ccccc12)CN1CCN(C)CC1 (stereo unspecified)	44.7µM	u	n	n	n	n
Cc1cc(NC(c2cccnc2)c2ccc3cccnc3c2O)no1 (stereo unspecified)	35.5µM	u	n	7.94µM	31.6µM	n
Cc1ccc(NS(=O)(=O)c2cc(C(=O)NCCCN(C)C)ccc2Cl)cc1Cl	79µM	n	n	n	n	x
O=S(=O)(O)c1cccc2cccc(Nc3ccccc3)c12	x	x	n	x	50µM	x
CC(=Nc1ccccc1)c1sc2ccccc2c1O	u	n	n	u	56.2µM	n
CCc1ccc(-n2c(=O)c3c4c(sc3n(CC(=O)c3ccc(Cl)cc3)c2=O)CCC4)cc1	n	x	n	n	n	x
CC(C(=O)Nc1ncc([N+](=O)[O-])s1)N1C(=O)c2ccccc2S1(=O)=O (stereo unspecified)	11µM	n	n	n	20µM	x
COc1ccc(NC(=S)NNC(=O)C2CC2c2ccc(C)cc2)cc1 (stereo unspecified)	45µM	n	n	n	n	n
Brc1ccc(Nc2nc(-c3cccnc3)cs2)cc1	31.6µM	n	n	n	n	44.7µM
Clc1ccc(Cl)c(-c2nn3c(COc4ccccc4)nnc3s2)c1	1.8µM	n[11.4 µM]	u	n	u	14µM
CCOC(=O)C1=C(C)NC(=O)NC1c1ccc([N+](=O)[O-])o1 (stereo unspecified)	n	n	n	n	n	n
CCOc1ccc2cc(S(=O)(=O)N3CCOCC3)ccc2c1	4.5µM	n	n	n	n	n
c1cc2c(cc1-c1csc(NNC3=NCCCCC3)n1)OCCO2	6.31µM	x	u	35.5µM	n[11.4 µM]	n
Cc1ccc(-c2csc(N/N=C/C=C/c3ccccc3)n2)cc1	n	n	n	n	n	n
Clc1ccc(CNc2ncnc3[nH]ncc23)c(Cl)c1	x	x	n	x	n	x
COc1ccc(C2=CC(c3ccc(OC)c(OC)c3)NC(=S)N2)cc1 (stereo unspecified)	32µM	n	n	n	n	n
CCc1ccc(/C([O-])=C(/C(=S)NCCN2CCOCC2)[n+]2ccccc2)cc1	25µM	x	n	n	n	45µM
Cc1cccc(/C=N\NC(=O)c2csnn2)c1	n[0.501 µM]	n	n	u	79.4µM	39.8µM
COc1ccc(C)cc1NC(=O)CO/N=C(\N)CC(=O)NC1CCCCC1	n	n	n	n	n	x
SMILES	G9a block	L3MBTL1 inh	HP1b binding inh	BAZ2B inh	JMJD2A Tudor	Sfp PPTase inh
O=C(NCCCN1CCOCC1)c1cc2c(=O)[nH]c3ccccc3c2s1	n	n	n	n	n	n
O=[N+]([O-])c1cc(C(F)(F)F)cc([N+](=O)[O-])c1NCCCN1CCOCC1	n	n	n	n	n	n
Cc1ccc(C(=O)N/C(=C\c2ccc(-c3ccc(Br)cc3)o2)C(=O)NCCCN(C)C)cc1	n	n	n	n	n	u
NC(=O)CC(NC(=O)Cc1ccc(Br)cc1)c1ccc(N2CCC(N3CCCCC3)CC2)c([N+](=O)[O-])c1 (stereo unspecified)	56.2µM	n	n	n	n	n
COC(=O)C1=C(NC(=O)c2ccccc2C)CCS1	n	n	n	n	79.4µM	n
Cc1ccc(C)c(-n2c(N)c(C(N)=O)sc2=S)c1	u	n	n	n	n	n
Clc1cccc(OCCCN2CCCC2)c1Cl	u	n	u	n	20µM	n
CN(Cc1cnccn1)C(=O)CC1C(=O)NCCN1Cc1cccc(Oc2ccccc2)c1 (stereo unspecified)	50µM	n	n	u	n	n
Cc1sc(N)c(C(=O)c2ccccc2)c1C	x	n	n	u	n[11.4 µM]	16µM
CCCNC(=O)C1Cc2cc(S(=O)(=O)N3CCCCCC3)ccc2N1C(C)=O (stereo unspecified)	n[12.7 µM]	x	n	n	n	x
Cc1ccc(S(=O)(=O)N2CCC(C(=O)OCC(=O)N(CCC#N)c3ccc(F)cc3)CC2)cc1C	n	n	n	n	n	x
CN1CCC(N(C)CC(=O)Nc2ccccc2N2CCOCC2)CC1	u	x	u	56.2µM	8.91µM	u
CC[n+]1c(/C=C2\C=C(C)CC(C)(C)C2)sc2ccccc21	u	n	n	56µM	40µM	11µM
Cc1cc(Br)ccc1OCCCCN1CCC(C)CC1	11.2µM	n	u	u	2.51µM	n
Cc1cccc(N2CCN(c3ccc(C(=O)O)cc3NC(=O)c3cccc(Cl)c3)CC2C)c1 (stereo unspecified)	n	x	n	u	56µM	x
Cc1ccccc1OCC(=O)Nc1ccc(C(=O)OCc2cc(=O)n3c(C)csc3n2)cc1	n[12.7 µM]	x	n	n	n	x
Cc1ccc(S(=O)(=O)Nc2nc3ccc(N)cc3s2)cc1	n	x	n	n	n	n
COc1ccc(-c2ccc(SCC(=O)c3cccs3)nn2)cc1OC	50µM	n	n	n	n	n
COc1ccc(NC(=O)Nc2ccc(Cc3ccncc3)cc2)c(OC)c1	u	n	u	50µM	u	n
COC(=O)c1nnn(CC(=O)Nc2cc(F)ccc2F)c1C(=O)OC	n	x	n	n	n	x
CCC(OC(=O)CNS(=O)(=O)c1ccccc1)C(=O)c1ccccc1 (stereo unspecified)	n	x	n	n	n	n
Cc1ccc2[nH]c3c(=O)n(CC(=O)N(CCN(C)C)Cc4ccccc4)ncc3c2c1	n	x	n	n	n	x
Cc1cc(O)c(C)c2c1CC[C@H]1[C@H](C)C(=O)O[C@H]21	x	x	x	x	x	n
COc1cc(C(=O)N/C(=C/c2ccc(F)cc2)C(=O)NC(C(=O)O)c2ccccc2)cc(OC)c1OC (stereo unspecified)	u	x	n	n	n	n
O=C(NNS(=O)(=O)c1ccccc1)c1cccc(F)c1	n[0.501 µM]	n[2.29 µM]	n	56µM	n	35µM
Cn1nnnc1SCc1ccc([N+](=O)[O-])cc1	n	n	n	n	n	n
CCCCN(C(=O)c1ccc(Br)o1)C1CCS(=O)(=O)C1 (stereo unspecified)	50.1µM	n	n	n	n	x

Source: PubChem (National Center for Advancing Translational Sciences (NCATS))
